# PI5P4Ka inh = blocks human PI5P4K alpha kinase activity; PI5P4Kalpha enzyme, ADP-Glo luminescence, 60 min; active compounds read low; max response, %; 330,000 compounds, 1.2% hits; active = max response of -50% or lower; inconclusive = between -30% and -50%; inactive = -30% or higher; note: value at the top dose of about 77 µM; % is set by controls: 0 for no effect and ±100 for the full control effect
#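 ADP-Glo luminescence end-point read after a 60 min room-temperature kinase reaction of PI5P4Kalpha plus substrate, initiated with ATP at 5 microM final. Buffer: 0.038 M HEPES pH 7.4, EGTA, 0.1% CHAPS, 5% DMSO.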
# POLI inh = blocks human DNA polymerase iota activity | Q9UNA4 | Pol iota fluorescent replication assay, 10 min | Potency, µM (titrated, usually from 115 µM), for the others: at the top dose activity, negative = inhibition, usual class: inhibitors | 390,000 compounds, 1% hits; note: potency is the fitted concentration of half-maximal effect
# Target sequence (Q9UNA4 whole entry, looked up): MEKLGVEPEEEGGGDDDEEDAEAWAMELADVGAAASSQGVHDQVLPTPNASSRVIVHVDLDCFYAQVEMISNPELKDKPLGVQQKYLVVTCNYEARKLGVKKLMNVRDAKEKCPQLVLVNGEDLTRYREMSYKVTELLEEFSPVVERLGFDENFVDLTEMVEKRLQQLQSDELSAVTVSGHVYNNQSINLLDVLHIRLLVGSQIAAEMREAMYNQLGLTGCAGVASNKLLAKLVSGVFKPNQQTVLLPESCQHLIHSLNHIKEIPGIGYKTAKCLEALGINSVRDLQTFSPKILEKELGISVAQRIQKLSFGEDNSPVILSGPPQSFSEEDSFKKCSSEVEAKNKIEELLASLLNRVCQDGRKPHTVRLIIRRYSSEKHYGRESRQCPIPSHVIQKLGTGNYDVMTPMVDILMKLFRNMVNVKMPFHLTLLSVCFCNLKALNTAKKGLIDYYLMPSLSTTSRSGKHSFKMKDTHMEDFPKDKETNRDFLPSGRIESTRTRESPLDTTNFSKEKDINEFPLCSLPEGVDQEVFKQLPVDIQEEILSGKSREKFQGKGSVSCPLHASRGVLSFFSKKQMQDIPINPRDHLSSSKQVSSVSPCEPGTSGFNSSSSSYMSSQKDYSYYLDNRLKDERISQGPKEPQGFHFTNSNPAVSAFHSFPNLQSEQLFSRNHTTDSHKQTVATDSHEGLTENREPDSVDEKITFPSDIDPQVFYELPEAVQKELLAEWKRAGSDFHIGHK
#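 Pol iota at 10 nM preincubated 15 min with compounds at room temperature; reaction started with fluorescent substrate, 50 nM final. Fluorescence read kinetically at 0 and 10 min; buffer-only wells as negative control.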
# Pol kappa inh = blocks human DNA polymerase kappa activity; 400,000 compounds, 0.53% hits; purified Pol kappa, fluorescent DNA synthesis assay, 10 min; Q9UBT6; AID 588579; Potency, µM (titrated, usually from 107 µM), without a hit: top-dose activity, negative = inhibition, hits mostly inhibitors; note: potency is the fitted concentration of half-maximal effect; % is set by controls: 0 for no effect and ±100 for the full control effect
#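 Readout: fluorescence, taken kinetically at 0 and 10 min. Conditions: 10 nM Pol kappa, 15 min RT compound preincubation, 50 nM substrate final. Controls: enzyme-free buffer wells.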
# Pol beta inh = inhibitors of human DNA polymerase beta. AID 485314. P06746. Pol beta primer extension/strand displacement, fluorescence kinetic. Potency, µM (doses to about 114 µM), without a hit: top-dose activity change, negative = inhibition, hits mostly inhibitors. 340,000 compounds, 1.3% hits; note: potency is the fitted concentration of half-maximal effect; % is set by controls: 0 for no effect and ±100 for the full control effect
#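 Homogeneous kinetic assay of primer extension and strand displacement by 10 nM Pol beta, preincubated 15 min at room temperature with compound before 50 nM substrate (final) was added. Read at 0 and 10 min; four-parameter Hill fit.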
# Pol eta inh = blocks human DNA polymerase eta activity. Q9Y253. recombinant Pol eta, fluorescent DNA replication assay. Potency, µM (doses to about 114 µM), without a hit: at the highest dose activity change, negative = inhibition, usual class: inhibitors. 390,000 compounds, 1.2% hits; note: potency is the fitted concentration of half-maximal effect; % is set by controls: 0 for no effect and ±100 for the full control effect
#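 Fluorescent replication assay: 50 nM final substrate added after a 15 min room-temperature compound preincubation with 10 nM enzyme. Signal taken at 0 min and again at 10 min.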
# WRN helicase inh = inhibitors of human WRN helicase | Q14191 | Potency, µM (series often up to 114 µM), for inactives: at the top dose activity change, negative = inhibition, hits mostly inhibitors | 360,000 compounds, 0.46% hits | AID 651768 | WRN helicase unwinding, fluorescent forked duplex, kinetic; note: potency is the fitted concentration of half-maximal effect; % is set by controls: 0 for no effect and ±100 for the full control effect; nearly all actives have a fitted effect of over 55% in size
#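 Fluorescence dequenching readout, ex 525 nm/em 598 nm, kinetic mode: forked duplex DNA (100 nM final) with adjacent fluorophore and quencher unwound by WRN (20 nM final) with 2 mM ATP. Compound preincubation 15 min, room temperature.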
# * hit, by the source's call; u = inconclusive; x = not tested or not shown; [ ] = dose if it differs, or a comment. Most compounds without a hit are left out; they make up all but 2.8% or so of the library. Unless noted, calls come from the whole dose curve; as a rule, active = well fitted curve in the direction sought with a large enough effect; inconclusive = small, poorly fitted or top-dose-only effect, or another doubt; inactive = no such curve, though single readings can be large; an effect the other way counts as inactive or inconclusive.
SMILES,PI5P4Ka inh,POLI inh,Pol kappa inh,Pol beta inh,Pol eta inh,WRN helicase inh
CC(=O)Nc1ccc(NC(=O)CSc2cn(CC(=O)N3CCOCC3)c3ccccc23)cc1,1,0%,1%,100µM*,-5%,-6%
COc1ccc([N+](=O)[O-])cc1NC(=S)NC(C)=O,-15,30%,-3%,8%,-19%,3%
COc1cccc(CC(=O)Nc2cc(S(=O)(=O)N3CCOCC3)ccc2OC)c1,-4,-5%,-7%,x,-14%,3%
COc1ccc(CCN2C(=O)/C(=C\c3ccco3)SC2=S)cc1OC,-2,u,-7%,28µM*,-19%,1%
Cc1cc(C)c(S(=O)(=O)ON2C(=O)c3ccccc3C2=O)cc1C,-12,-4%,-8%,3%,-5%,35µM*
C#CCN1C(=O)C(O)(CC(=O)/C=C/c2ccco2)c2ccccc21 (stereo unspecified),-26,35µM*,u,u,u,-5%
O=C(NN=C1CCCC1)c1cccc(O)c1,0,14%,-5%,22%,7%,9%
Cn1c(N)c(C(=O)COC(=O)c2cc(-c3ccco3)nc3ccccc23)c(=O)n(Cc2ccccc2)c1=O,x,x,x,20µM*,x,x
O=C(COCc1cc(-c2ccc3c(c2)OCO3)on1)N1CCN(c2ccc(F)cc2)CC1,-8,79µM*,-1%,13%,-4%,0%
Cc1cccc(Nc2nnc(SCC(O)=C(C#N)c3nc4ccccc4[nH]3)s2)c1,-61*,u,-27%,x,u,u
Cc1ccc(C(C[N+](=O)[O-])Sc2ccc(N)cc2)cc1 (stereo unspecified),0,59%,-3%,-2%,-21%,45µM*
O=C(Nc1nc(-c2ccco2)c(-c2ccco2)s1)c1c(F)cccc1Cl,1,-35%,u,x,u,-15%
O=C(NC(=S)NNC(=O)c1ccco1)c1ccccc1,-18,43%,-13%,-9%,-19%,9%
CC(C)(O)C(O)COc1c2ccoc2cc2oc(=O)ccc12 (stereo unspecified),-1,u,u,22µM*,u,-1%
COc1ccccc1C=NN=C(NN=Cc1ccccc1OC)NN=Cc1ccccc1OC,9,-15%,-13%,x,-14%,-8%
C[C@@H]1[C@@H](Sc2ccccc2)CC(=O)O[C@@H]1c1ccc(-c2ccccc2)cc1,10,u,9%,x,-3%,-15%
O=C(Nc1ccccc1)c1ccc(N2CCN(c3ccccn3)CC2)c(S(=O)(=O)N2CCOCC2)c1,1,89µM*,-12%,-20%,-18%,-12%
CNC(=S)N/N=C/c1ccc(-c2ccc(Cl)c([N+](=O)[O-])c2)o1,-11,14%,-6%,8.9µM*,0%,u
Cc1nc(S/C(=C\c2ccc(OCc3ccccc3Cl)cc2)C(=O)O)n[nH]1,u,u,6%,1%,32µM*,-13%[57.1 µM]
CCC1CCCCN1S(=O)(=O)c1ccc(C(=O)Nc2sc3c(c2C(=O)NC)CCC3)cc1 (stereo unspecified),x,-11%,-3%[60.1 µM],-21%,-5%,x
O=C(COc1ccccc1)NC1C(=O)N2C(C(=O)O)=C(Cl)CSC12 (stereo unspecified),-2,u,-36%,14%,u,-5%
CN(C)CCNS(=O)(=O)c1ccc(N2CCN(c3ccc(F)cc3)CC2)c([N+](=O)[O-])c1,9,14%,-7%,25%,-23%,-9%
COc1cc(/C=C2/C(=N)N3OC(C)=CC3=NC2=O)ccc1OC(=O)c1ccco1,-12,25%,-19%,-12%,3%,-8%[57.1 µM]
CCOc1cc(CNc2ccccc2)cc(Br)c1OCc1ccc(F)cc1,13,-7%,-5%,-20%,-17%,-13%
CCn1c(O)c(/C=C2\C=NN=C2c2ccc(C)cc2)sc1=S,3,89µM*,-14%,44%,-21%,-2%[11.6 µM]
O=C(NNC(=O)c1ccc(-c2ccccc2)cc1)Nc1ccc(F)cc1F,0,1%,-4%,25µM*,-13%,-1%
COc1ccccc1N1CCN(c2nc3ccccn3c(=O)c2C=O)CC1,36,65%,-5%,1%,-18%,-8%
Cc1cc(C(=O)CSc2nnc3ccccn23)c(C)n1-c1ccccc1,1,27%,-2%,29%,-11%,21%

# High-throughput results (PubChem)
